KB-V1 MDR tox: kills drug-selected multidrug resistant KB-V1 cells; KB-V1 MDR cells viability, CellTiter-Glo, 72 h; hit rate 3.4% among 400,000; Potency, µM (titrated, usually from 46.1 µM), most hits filed as cytotoxic; further: potency means the concentration at half of the fitted maximal effect; on the % scale 0 is the no-effect control and ±100 the full control effect; nearly all actives have a fitted effect of over 60% in size
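Cytotoxicity toward P-gp-expressing KB-V1 cells was determined as loss of CellTiter-Glo luminescence after 72 h at 37 degrees C. Compounds were tested in quantitative HTS format across a concentration range, with curves fitted to normalized data.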
SW480 rerep: induces DNA re-replication in SW480 colon adenocarcinoma cells | SW480 DNA re-replication, Hoechst DNA content imaging, 48 h | hit rate 1.8% among 340,000 | Potency, µM (highest dose often 46.1 µM), for the others: at the highest dose re-replication activation, hits mostly activators; further: potency means the concentration at half of the fitted maximal effect; % of control where 0% means no effect; nearly all actives have a fitted effect of over 55% in size
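Treated cells incubate 48 hr (37 C, 5% CO2), are stained 40 min with Hoechst, and nuclear fluorescence is enumerated; a rise in nuclei with high DNA signal marks re-replication.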
MCF10A rerep: induces DNA re-replication in MCF 10a normal breast cells; MCF 10A DNA re-replication, Hoechst nuclear intensity, 48 h; Potency, µM (doses to about 46.1 µM), for the others: at the top dose activity, positive = re-replication, usual class: activators; hit rate 2.9% among 350,000; further: potency means the concentration at half of the fitted maximal effect; % of control where 0% means no effect; nearly all actives have a fitted effect of over 50% in size
DRD3 agonist: D3 dopamine receptor (human) agonism. D3R DiscoveRx beta-arrestin cells, luminescence, 90 min. max activation, %. hit rate 0.58% among 410,000. AID 652048; in the data active means max activation above about 30%; further: 0% is about no effect
Target sequence (P35462 whole entry, looked up): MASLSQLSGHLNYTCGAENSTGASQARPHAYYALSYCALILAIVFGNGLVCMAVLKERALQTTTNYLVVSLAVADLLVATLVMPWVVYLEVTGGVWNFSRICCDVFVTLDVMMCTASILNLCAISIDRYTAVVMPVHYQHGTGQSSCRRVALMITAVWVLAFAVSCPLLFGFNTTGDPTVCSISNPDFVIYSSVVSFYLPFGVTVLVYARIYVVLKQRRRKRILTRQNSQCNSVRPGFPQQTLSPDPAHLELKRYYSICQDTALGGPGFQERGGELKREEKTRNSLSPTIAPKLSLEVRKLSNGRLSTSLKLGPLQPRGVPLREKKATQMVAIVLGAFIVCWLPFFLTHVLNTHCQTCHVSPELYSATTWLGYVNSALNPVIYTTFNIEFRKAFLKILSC
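Agonist-mode cell screen: cells plated at 1500/well and incubated overnight at 37 °C, then exposed to library compounds for 90 min at 37 °C. Detection reagent was added for 30–60 min at room temperature, and luminescence was read.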
D3 antag: D3 dopamine receptor (human) antagonism. P35462. D3R cells, DiscoveRx beta-arrestin luminescence, antagonist mode; hits give low values. max response, negative = inhibition, %. hit rate 2.5% among 360,000; in the data active means max response below about -50%; inconclusive means no clear call, values can overlap the other calls; further: on the % scale 0 is the no-effect control and ±100 the full control effect
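Cells expressing the human receptor were seeded at 1500 cells/well, incubated overnight at 37 degrees C in 5% CO2, then exposed to library compounds with dopamine controls for 90 minutes at 37 degrees C before luminescent detection.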
KB-3-1 tox: KB-3-1 parental cell cytotoxicity | KB-3-1 viability, CellTiter-Glo ATP luminescence, 72 h | hit rate 1.4% among 400,000 | AID 1347075 | Potency, µM (series often up to 46.1 µM), most hits filed as cytotoxic; further: potency means the concentration at half of the fitted maximal effect; on the % scale 0 is the no-effect control and ±100 the full control effect; nearly all actives have a fitted effect of over 60% in size
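Here the drug-naive KB-3-1 line serves as comparator for MDR sub-line selectivity; cells received compound titrations, 72 h at 37 °C, then CellTiter-Glo readout.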
The depositor's hits bear a star; i = inactive; ? = inconclusive; · = not tested or not shown; [ ] = another dose, or the depositor's remark. Compounds with a hit are over-represented: about 8.9% of the library has one in this group of screens. Unless noted, the call rests on the fitted dose curve; in most records, active means well fitted curve in the direction sought with a large enough effect; inconclusive means small, poorly fitted or top-dose-only effect, or another doubt; inactive means no such curve, though single readings can be large; an effect the other way counts as inactive or inconclusive.

SMILES	KB-V1 MDR tox	SW480 rerep	MCF10A rerep	DRD3 agonist	D3 antag	KB-3-1 tox
CCOc1ccc(Nc2ccc(S(=O)(=O)N3CCN(C)CC3)cc2[N+](=O)[O-])cc1OCC	i	-4%	-3%	-5	-13	i
CN(C)c1ccc(/C=C/c2nc3ccccc3s2)cc1Cl	i	·	·	·	·	i
CC1(C)OC(=O)C=C[C@]2(C)[C@H]3CC[C@@]4(C)[C@H](c5ccoc5)OC(=O)[C@H]5O[C@]54[C@]3(C)C(=O)C[C@@H]12	i	-4%	-5%	-3	13	i
O=C(N/N=C/c1cccc(O)c1)c1cc(-c2ccc3c(c2)OCO3)n[nH]1	?	-9%	14%	-2	24	i
COc1ccc(C(=O)Nc2nc(N3C(=O)c4ccccc4C3=O)n(-c3ccccc3)n2)cc1	i	-4%	1%	-6	-91*	i
CC(C)c1ccc(O)c(NC(=O)c2cccnc2)c1	i	-12%	-11%	-13	-19	i
CC1CCC(C(=O)NC(C(=O)N2CCN(c3ccccn3)CC2)C(C)C)CC1 (centres undefined)	3.3µM*	4%	7%	-1	3	i
O=C(Cc1ccc(Cl)cc1)N1CCN(c2ccc(F)cc2)CC1	?	23%	13%	-8	-9	i
O=C1c2cccc3c(N4CCCCC4)ccc(c23)C(=O)N1CCO	?	?	?	3	14	i
CN(C)CCC(=O)N1C/C(=C/c2ccccc2)C(=O)/C(=C\c2ccccc2)C1	i	?	31%	-24	-85*	i
Cc1ccc(S(=O)(=O)Cc2ccc(C(=O)N3CCN(c4cccc(Cl)c4)CC3)o2)cc1	5.8µM*	·	·	-7	·	?
CN(Cc1nc(-c2ccncc2)no1)S(=O)(=O)c1ccc(Br)cc1	15µM*	-5%	-5%	3	37	i
CCC(C)NC(=O)c1ccccc1NC(=O)CN(c1ccc(OC)cc1)S(C)(=O)=O (centres undefined)	i	-5%	2%	-7	-22	i
C/C(=N\NC(=O)C1CCCN(S(=O)(=O)c2ccccc2)C1)c1ccncc1 (centres undefined)	i	-1%[9.22 µM]	-1%	4	1	i
COc1ccccc1Nc1nn2c(=O)c3ccc(C(=O)N4CCCC(C)C4)cc3nc2s1 (centres undefined)	?	-5%	?	15	-12	i
C[C@H](CO)N1C[C@H](C)[C@@H](CN(C)S(C)(=O)=O)Oc2ccc(NC(=O)c3ccncc3)cc2C1=O	i	0%	10%	0	-3	i
CN(CC/C=C1/c2ccccc2CSc2ccccc21)CCCO	23µM*	?	13%	-17	?	i
CCOC(=O)c1c(NC(=O)C2COc3ccccc3O2)sc2c1CCN(Cc1ccccc1)C2 (centres undefined)	i	-8%	?	-17	-3	i
Cc1ccc(-n2nc(-c3ccccc3)cc2Nc2ccccc2N)cc1	i	-3%	4%	-7	6	i
CCOC(=O)CN(C(=O)CSc1nnc2c(n1)[nH]c1ccc(OC)cc12)c1ccc(F)cc1	i	3%	0%	-7	-65*	i
COc1ccc2nc(N=Nc3ccc(N(C)C)cc3)sc2c1	?	2%	-1%	-6	-17	13µM*
CCOc1ccc(CCNC(=O)NCc2noc3ccc(C)cc23)cc1	i	·	·	8	·	i
CCCCCc1ccc(OCCCC[n+]2ccc(C)cc2)c(CCCCC)c1	i	21%	28%	-5	-6	5.8µM*
CCCCOP(=O)(OCCCC)C(Nc1ccccc1)c1ccc2c(c1)OCO2 (centres undefined)	7.3µM*	-60%	?	1	25	?
COc1ccc(Cl)cc1NC(=O)CN(C)CC(=O)Nc1ccccc1-c1ccccc1	9.2µM*	8%	?	-4	3	i
SMILES	KB-V1 MDR tox	SW480 rerep	MCF10A rerep	DRD3 agonist	D3 antag	KB-3-1 tox
COc1cc2c(cc1NC(=O)c1cccc(Br)c1)CCCC2	i	10%	14%	3	100	i
CC1(C(=O)NCc2ccc(Cl)cc2)CCN1C(=O)Cc1ccc(Cl)cc1Cl (centres undefined)	i	·	·	2	44	i
COc1ccc(S(=O)(=O)Nc2cccc3c2O[C@H](CN(C)S(=O)(=O)c2ccccc2)[C@@H](C)CN([C@H](C)CO)C3=O)cc1	?	0.82µM*	0%	-34	-9	i
CCOc1cc(Br)ccc1S(=O)(=O)NCc1ccccc1	15µM*	-13%	-1%	6	5	i
COc1ccc(NS(=O)(=O)c2ccc(N3CCOCC3)c(N)c2)cc1	18µM*	-7%	-1%	15	14	?
COc1ccc(C(=O)COC(=O)c2sccc2C)cc1OC	i	-2%	-1%	-4	33	i
OCCC1CN(Cc2ccc(F)cc2)CCN1CCc1ccccc1 (centres undefined)	?	-39%	?	-26	-25	i
COc1cc2c(cc1OC)n(CC(=O)c1ccc(C)cc1C)c(=O)n1nc(CCn3nc(C)cc3C)nc21	·	·	·	2	·	·
CCC(c1nnnn1C1CCCC1)N1CCN(Cc2ccccc2)CC1 (centres undefined)	i	-4%	-2%	-25	-65*	i
O=C(Nc1nccs1)[C@@H]1CC=C[C@@H]2CCN(C3CCCCC3)C(=O)[C@@H]21	i	·	·	·	·	i
COC(=O)c1cc(C(=O)N2CCOCC2)cc([N+](=O)[O-])c1	i	-8%	-1%	3	-13	i
N#Cc1ccc(NC(=O)CN2CCN(c3ccccn3)CC2)cc1	i	0%	-5%	49*	12	i
CCC(C)Sc1cccc(-c2nc3cc(C)ccn3c2NCc2ccccc2)c1 (centres undefined)	i	?	?	77*	39	i
COc1cc(OC)c(C2=NOC(C(=O)NCc3cccs3)C2)cc1Cl (centres undefined)	7.3µM*	9.2µM*	?	-7	-20	i
CC(C)=CCC[C@H](C)C[C@@H]1Cc2[nH]c(=S)[nH]c(=O)c2[C@@H](c2ccc(F)cc2)O1	i	·	·	-3	-55*	?
CCCNC(=O)c1ccc(-c2nc(CS(=O)(=O)c3ccc(C)cc3)c(C)o2)cc1	?	·	·	2	·	i
O=C(COc1cccc2ccccc12)NNC(=O)Nc1ccccc1	i	-4%	?	-26	?	i
CNC(=S)N/N=C/c1ccc(C(C)C)cc1	?	-6%	?	2	-59*	?
CCOC(=O)N1CCC(N(C(=O)Nc2cccc(OC)c2)C(C)CC)CC1 (centres undefined)	18µM*	-4%	-10%	-8	9	i
COc1ccc(C2=CC(=O)N(Nc3ccccc3)C2=O)cc1	i	4.1µM*	?	-13	-62*	i
CCCNC(=S)NC1CC2CCC(C1)N2Cc1ccccc1 (centres undefined)	i	-5%	-9%	-25	-147*	i

High-throughput results as filed in PubChem.
